Compound activity: PubChem, National Center for Advancing Translational Sciences (NCATS)
Hits are enriched below; roughly 21% of the tested compounds scored in any of these assays.
ELG1 DNA repair = qHTS screen for small molecules that inhibit ELG1-dependent DNA repair in human embryonic kidney (HEK293T) cells expressing luciferase-tagged ELG1. HEK293T ELG1-luciferase reporter, luminescence, 16 h; DNA damage induced by 5-fluorouridine. Potency, µM (highest dose often 46.1 µM), for the others: top-dose activity change, negative = inhibition, usual class: inhibitors. hit rate 2.3% among 330,000; further: potency means the concentration at half of the fitted maximal effect; nearly all actives have a fitted effect of over 55% in size
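Cells (2,000 per well) received 5-fluorouridine plus test compound or DMSO and were incubated 16 hr at 37 °C, 5% CO2. Luciferase activity was read by luminescence 30 min after ONE-Glo addition; signal suppression marked inhibition of damage-induced ELG1 function.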
RORg inh = qHTS for inhibitors of ROR gamma transcriptional activity; Nuclear receptor ROR-gamma (Mus musculus), P51450; Drosophila S2 Gal4-RORgamma UAS-luciferase reporter, 20 h; Potency, µM (titrated, usually from 53.6 µM), inactives show at the highest dose activity change, negative = inhibition, hits mostly inhibitors; hit rate 5.4% among 310,000; further: potency means the concentration at half of the fitted maximal effect; nearly all actives have a fitted effect of over 60% in size
Target sequence (P51450 whole entry, looked up, the tested form may be a part): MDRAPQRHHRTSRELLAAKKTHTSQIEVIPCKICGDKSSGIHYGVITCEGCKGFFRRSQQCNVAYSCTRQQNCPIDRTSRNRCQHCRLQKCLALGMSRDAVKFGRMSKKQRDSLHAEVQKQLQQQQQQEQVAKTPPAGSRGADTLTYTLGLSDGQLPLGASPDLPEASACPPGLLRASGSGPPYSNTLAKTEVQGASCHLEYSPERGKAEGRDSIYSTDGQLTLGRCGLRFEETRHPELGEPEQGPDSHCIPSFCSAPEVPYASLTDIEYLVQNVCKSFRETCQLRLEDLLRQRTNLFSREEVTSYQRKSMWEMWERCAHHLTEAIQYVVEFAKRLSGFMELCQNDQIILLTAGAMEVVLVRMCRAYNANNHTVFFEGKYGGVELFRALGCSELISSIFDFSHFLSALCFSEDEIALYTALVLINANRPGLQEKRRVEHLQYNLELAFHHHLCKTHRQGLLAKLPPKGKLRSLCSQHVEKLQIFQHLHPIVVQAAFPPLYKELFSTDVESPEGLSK
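Read-out: Photinus luciferase luminescence; inhibitors lower reporter signal. Insect Schneider cells with Gal4-ROR gamma fusion under metallothionein promoter, UAS reporter; 700 uM final copper sulfate induction, 20 hr, ambient temperature.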
DT40 TDP1 no CPT = qHTS for Inhibitors of human tyrosyl-DNA phosphodiesterase 1 (TDP1): qHTS in cells in absence of CPT; hit rate 15% among 420,000; Potency, µM (doses to about 46.2 µM), for the others: top-dose activity change, negative = growth inhibition, usual class: inhibitors; AID 686978, 2013; DT40 Tdp1-/- hTDP1 cells, no CPT, ATP luminescence, 48 h; further: potency means the concentration at half of the fitted maximal effect; nearly all actives have a fitted effect of over 55% in size
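Cells were dispensed at 400 per well, compounds added by pin tool, plates incubated ≥48 hr at 37 °C, then CellTiter-Glo added for 30 min at room temperature before luminescence reading. Line: DT40 Tdp1-/- complemented with hTDP1; camptothecin omitted.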
IL1B secr inh = qHTS for Inhibitors of Inflammasome Signaling: IL-1-beta AlphaLISA Primary Screen; THP-1 LPS/ATP IL-1B secretion, AlphaLISA, 16 h; active compounds read low; activity change, % at 57.5 µM; hit rate 4.7% among 360,000; in the data active means activity change below about -50%; inconclusive means mostly about -30% to -49%
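Secreted IL-1B measured by AlphaLISA bead assay after 16 h compound exposure of THP-1 cells; compounds (final up to 57.5 uM) added 1 h before LPS (250 ng/mL) and ATP (1.25 mM) stimulation; lower signal means less secretion.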
TDP1 cell CPT = qHTS for Inhibitors of human tyrosyl-DNA phosphodiesterase 1 (TDP1): qHTS in cells in presence of CPT; chicken DT40 Tdp1-/-;hTDP1 cells + 20 nM CPT, ATP luminescence, 48 h; Potency, µM (titrated, usually from 46.2 µM), for inactives: top-dose activity change, negative = growth inhibition, hits mostly inhibitors; hit rate 12% among 420,000; further: potency means the concentration at half of the fitted maximal effect; nearly all actives have a fitted effect of over 55% in size
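Chicken DT40 Tdp1-/- cells complemented with human TDP1, 400 cells/well, exposed to compounds plus 20 nM camptothecin for at least 48 h at 37 C; viability read as ATP content by CellTiter-Glo luminescence.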
Gal4-VP16 FLuc = VP16 counterscreen qHTS for inhibitors of ROR gamma transcriptional activity; hit rate 3.5% among 310,000; Drosophila S2 Gal4-VP16 UAS-luciferase, luminescence, 20 h; Potency, µM (top dose mostly 53.6 µM), without a hit: top-dose activity, negative = inhibition, most hits filed as inhibitors;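 further: Gal4-VP16 expression switched on by copper sulfate through the metallothionein promoter; potency means the concentration at half of the fitted maximal effect; nearly all actives have a fitted effect of over 50% in size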
The depositor's hits bear a star; ? = inconclusive; . = no result shown; [ ] = remark or other dose. Unless noted, the call rests on the fitted dose curve; in most records, active means well fitted curve in the direction sought with a large enough effect; inconclusive means small, poorly fitted or top-dose-only effect, or another doubt; inactive means no such curve, though single readings can be large; an effect the other way counts as inactive or inconclusive. On the % scale 0 is the no-effect control and ±100 the full control effect.

SMILES	ELG1 DNA repair	RORg inh	DT40 TDP1 no CPT	IL1B secr inh	TDP1 cell CPT	Gal4-VP16 FLuc
COC(=O)[C@]1(CC(C)C)N[C@H](c2ccc(-c3ccc(OC)cc3)cc2)[C@@H]2C(=O)N(C)C(=O)[C@@H]21	-2%	.	16µM*	-1	?	.
Cc1cc(C)cc(Oc2cc(NC(=O)c3cn(C)nc3C)cc([N+](=O)[O-])c2)c1	6%	?	1.4µM*	5	2.2µM*	7.9µM*
COCCNC(=O)CN(Cc1ccc2c(c1)OCO2)C(=O)CCC(=O)Nc1nccs1	1%	-24%	18µM*	30	18µM*	-7%
CCOC(=O)C1(Cc2cccc(OC)c2)CCCN(C(=O)CNC(C)=O)C1 (stereo not drawn)	?	18%	-4%	-5	0%	-15%
O=C(NC1CCCCC1)C(c1cccc2ccccc12)n1c(=O)c(-c2cc3ccccc3[nH]2)nc2ccccc21 (stereo not drawn)	.	.	13µM*	77	?	.
O=[N+]([O-])c1cc(C(F)(F)F)ccc1NCCNC(=S)Nc1ccc(Cl)cc1	?	?	18µM*	-88*	29µM*	?
Nc1cc(=O)[nH]c(SCc2nnnn2-c2ccc(Cl)cc2)n1	7%	28%	8%	16	-6%	?
CCOC(=O)C1=CCN(S(=O)(=O)c2ccccc2C)C1c1ccc(Cl)c(Cl)c1 (stereo not drawn)	.	.	?	4	?	.
Cc1ccc(-n2nc3c(N4CCCC(C(=O)NCc5ccccc5C)C4)nnc(C)c3c2C)cc1 (stereo not drawn)	.	.	15µM*	.	15µM*	.
Cc1ccc(C(=O)OCC(=O)Nc2cc(C(C)(C)C)no2)c(C)c1	-12%	.	?	-9	?	.
COc1cccc(-c2sc3ccccc3c2-c2ccc(OCCN3CCCC3)cc2)c1	20%	.	8.2µM*	-23	9.2µM*	.
O=C(CSc1nc2ccc(Nc3nc(N4CCOCC4)nc(N4CCOCC4)n3)cc2s1)N1CCOCC1	2.6µM*	-7%	18µM*	-13	21µM*	-19%
CCOC(=O)/C(C#N)=C/c1c(Oc2cccc(C)c2)nc2c(C)cccn2c1=O	1%	-12%	-17%	11	?	-12%
Cc1cc2c(s1)c1cnn(CC(=O)N3CCOCC3)c(=O)c1n2C	.	.	-21%	.	-4%	.
NC(=O)c1ccsc1NC(=O)c1coc2ccccc2c1=O	?	-12%	29µM*	-3	?	1%
Cc1ccc2c(c1)c(=O)c1ccccc1n2CCCC(=O)Nc1ccc(F)cc1F	.	.	?	.	-28%	.
COc1cc(CN2C(=O)CC[C@@H]3CN(Cc4ccccn4)CC[C@@H]32)cc(OC)c1OC	.	.	-23%	.	3%	.
Cc1oc(-c2ccc(Cl)cc2)nc1CS(=O)CC(=O)NCCCN1CC(C)CC(C)C1 (stereo not drawn)	12%	2%	?	-70*	?	-4%
CC(=O)C1CCC2C3CC=C4CC(O)CC[C@@]4(C)C3CC[C@]12C (stereo partly drawn)	.	-39%	-5%	.	2%	3%
N#C/C(=N\Nc1cccc2ccccc12)c1nnc2n1CCCCC2	-8%	?	33µM*	27	?	3.2µM*
COc1ccc(-c2nc3ccccc3c(=O)n2NC(=S)N(C)C)cc1	24%	30%	12µM*	-9	12µM*	1%
Cc1ccc(C(=O)NCC(=O)OCn2nnc3ccccc3c2=O)cc1	9%	.	-3%	-2	6%	.
